This is an account of results in PubChem BioAssay AID504339 (National Center for Advancing Translational Sciences (NCATS), 2011).

About 17,000 (4.4%) of roughly 390,000 compounds were called active. Another 8% or so got no clear call; they are omitted. The full list was thinned out, with actives kept by preference. Values without a mark were called inactive. Calls follow the shape of the dose curve; as a rule, active = well fitted inhibition curve with a large enough effect; inconclusive = small, poorly fitted or top-dose-only effect; inactive = no such curve, though single readings can be large or run the other way.
% is scaled to controls: 0 for no effect and ±100 for the full control effect; potency is read from the fitted curve at half-maximal effect.

The test deals with Lysine-specific demethylase 4A (Homo sapiens) (UniProt O75164). Nature of the test: qHTS Assay for Inhibitors of JMJD2A-Tudor Domain. Also: nearly all actives have a fitted effect of over 50% in size. The following applies: AlphaScreen JMJD2A-Tudor / H3K4me3 peptide binding; series mostly up to 114 µM; activity change, negative = inhibition: at the top concentration. From the text: JMJD2A is a jumonji-domain-containing lysine demethylase that uses Fe(II) together with 2-OG to effect oxidative demethylation of histones. Methylation is one of many […] modification that affect epigenetic transcription. […] It is proposed that the functions of JmjD2A binding to the histones, is to maintain marks after they are installed and to spread the modifications by […], establishing a self-propagating cycle for rapid methylation over a large area of chromatin. […] Thus, small molecule targeting of the JMJD2A-tudor domain interaction with its target methylhistone mark is expected to enable sophisticated experiments probing the fine regulatory pathways leading to selective demethylation of a given methyllysine locus based on the methylation state of adjacent histone marks. A quantitative high throughput AlphaScreen has been developed to identify small molecule inhibitors based on a protocol published by NCGC and SGC [4].
Chain of Lysine-specific demethylase 4A (Homo sapiens) (O75164 whole entry, looked up, the tested form may be a part): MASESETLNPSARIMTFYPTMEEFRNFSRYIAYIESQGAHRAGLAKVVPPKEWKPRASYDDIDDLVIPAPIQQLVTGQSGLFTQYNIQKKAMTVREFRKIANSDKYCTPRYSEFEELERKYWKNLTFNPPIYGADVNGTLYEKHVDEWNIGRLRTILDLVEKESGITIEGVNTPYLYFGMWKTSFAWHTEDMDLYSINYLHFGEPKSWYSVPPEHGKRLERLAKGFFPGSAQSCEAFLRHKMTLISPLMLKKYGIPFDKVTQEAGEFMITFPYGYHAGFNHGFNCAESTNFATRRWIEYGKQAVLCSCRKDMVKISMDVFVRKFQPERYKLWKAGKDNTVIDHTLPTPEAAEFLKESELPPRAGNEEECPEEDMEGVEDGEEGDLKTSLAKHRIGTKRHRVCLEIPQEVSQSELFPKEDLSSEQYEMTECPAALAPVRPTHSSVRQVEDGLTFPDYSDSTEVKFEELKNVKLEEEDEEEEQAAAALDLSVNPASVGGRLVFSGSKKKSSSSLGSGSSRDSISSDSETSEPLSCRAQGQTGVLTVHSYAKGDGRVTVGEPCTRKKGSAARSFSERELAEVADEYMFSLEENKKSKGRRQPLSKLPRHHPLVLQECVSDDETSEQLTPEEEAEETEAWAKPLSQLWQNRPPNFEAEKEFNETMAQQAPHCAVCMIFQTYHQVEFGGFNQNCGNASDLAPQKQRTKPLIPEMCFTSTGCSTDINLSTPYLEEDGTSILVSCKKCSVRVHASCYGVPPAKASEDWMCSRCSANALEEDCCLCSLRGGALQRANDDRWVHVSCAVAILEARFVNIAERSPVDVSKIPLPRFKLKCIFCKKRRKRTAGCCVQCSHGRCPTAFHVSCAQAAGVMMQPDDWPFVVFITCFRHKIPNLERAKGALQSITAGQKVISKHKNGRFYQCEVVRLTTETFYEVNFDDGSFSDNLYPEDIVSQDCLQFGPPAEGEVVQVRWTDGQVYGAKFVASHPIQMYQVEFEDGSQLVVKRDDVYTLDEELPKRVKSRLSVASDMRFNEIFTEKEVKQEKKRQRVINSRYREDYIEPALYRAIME
Although AlphaScreen has significant advantages with its utility in a variety of epigenetic target assays, the primary screening data provided in this deposition should be used with caution due to the prevalence of screening artifacts. The top compound concentration tested was high (>100uM) in this assay, which increases number of actives and potential artifacts. An AlphaScreen counterscreen is highly recommended to be run against any putative actives to eliminate non-specific artifacts. Alternatively, one can use other AlphaScreen assays in PubChem to filter out promiscuous hits.
[1] Lee, J. et al. Distinct binding modes specify the recognition of methylated histone H3K4 and H4K20 by JMJD2A-tudor. Nat Struct Mol Biol. 15(1); 109-11. 2008. PMID: 18084306
[2] Yasgar, et al. Compound Management for Quantitative High-Throughput Screening. JALA. 2008 Apr;13(2):79-89. PMID: 18496600
[3] Inglese, et al. Quantitative high-throughput screening: a titration-based approach that efficiently identifies biological activities in large chemical libraries. Proc Natl Acad Sci. 1;103(31):11473-8. 2006. PMID: 16864780
[4] Quinn et al. A homogeneous method for investigation of methyl-dependent protein-protein interactions in epigenetics. Nucleic Acids Res., 38(2):e11. 2010. PMID: […]
[5] Baell,Holloway. New substructure filters for removal of pan assay interference compounds (PAINS) from screening libraries and for their exclusion in bioassays. J Med Chem. 53(7):2719-40. 2010. PMID: 20131845
NIH Molecular Libraries Probe Production Network [MLPCN]
NIH Chemical Genomics Center [NCGC]
Structural Genomics Consortium (SGC)
To each well of a 1,536w plate, 2ul of JMJD2A-Tudor (final 100nM) and 1ul biotinylated histone peptide methylated at Lys4 [b-H3(1-18)K4me3] (final 50nM) were added in 1x PBS buffer, pH 7.4, containing 0.01% Tween-20, using a nanoliter dispenser. Formation of a protein-peptide complex proceeded at room temperature for 30 min. A Kalypsys pin-tool transferred 23nl of library compound solution in DMSO to each well. Following a 30 min incubation of the protein-peptide complex with compounds at room temperature, a mixture of 40 µg/mL each streptavidin-coated donor and nickel chelate acceptor AlphaScreen beads (final 10 µg/mL) was added in a 1ul dispense for a final volume of 4ul, followed by a brief centrifugation (1000 rpm, 1 min). Plates were incubated protected from the light for 20 min at room temperature. Microplates were then read on an EnVision multilabel plate reader using the 1,536 plate HTS AlphaScreen aperture (excitation time 80 ms, measurement time 240 ms).
Turning to `CCN1C(=O)NC(=O)C2(CCCC2)C1=O`, the “activity change, negative = inhibition” value was -12.5%.
Take `CN(C)CC1Oc2ccccc2OC1(O)c1ccccc1` (stereo not drawn): the “activity change, negative = inhibition” value was 10%.
Turning to `CCOc1ccc(-c2cc(C)[n+](CCN(CC)CC)c(-c3ccc(OCC)cc3)c2)cc1`, the “activity change, negative = inhibition” value was -5.32%.
For the compound `O=C(O)C1CSC(c2cccnc2)N1` (stereo not drawn), the Potency is 7.94 µM (active).
Take `CCC1(CC(C)c2ccccc2)C(=O)NC(=O)NC1=O` (stereo not drawn): the “activity change, negative = inhibition” value is -5.52%.
Turning to `CC1C(=O)OC2CCN3CC=C(COC(=O)C(C)(O)C1(C)O)C23` (stereo not drawn), the “activity change, negative = inhibition” value is -9.52%.
`Cc1cccc(-n2c(O)c(/C=N/N3CCOCC3)c(=O)[nH]c2=S)c1`: the “activity change, negative = inhibition” value was -3.47%.
On the same count and under the same terms, the result for `CCOP(=O)(OCC)C(NC(=O)c1ccc(C)cc1)C(Cl)(Cl)Cl` (stereo not drawn) reads 0.685%; that for `CCN1CCN(Cc2cc(OC)c3c(c2)OCO3)CC1`, -1.66%; that for `OC(CNC1CCCCC1)c1ccccc1` (stereo not drawn), -6.35%.
Same read-out and setting: then `O=C(C1CC(=O)N(C2CCCC2)C1)N1CCC2(CC1)OCCO2` (stereo not drawn), with -3.52%.
For `CCC/C(=N\O)c1c[nH]c2ccccc12`, the “activity change, negative = inhibition” value was 3.73%.
Still for that read-out and setting: the result for `O=C(Cn1c(=O)n(CC2CS2)c2ccccc21)N1CCCCC1` (stereo not drawn) reads -0.687%.
Take `COc1ccccc1OC(=O)c1ccc(C)c(S(=O)(=O)N2CCOCC2)c1`: the “activity change, negative = inhibition” value was -4.23%.
For `CCC(=O)CC(c1ccc([N+](=O)[O-])cc1)c1c(O)c2ccccc2oc1=O` (stereo not drawn), the “activity change, negative = inhibition” value was -5.04%.
Regarding `Cc1ccc(Cn2nnnc2CN2CCC(n3nnc4ccccc43)CC2)cc1`, the Potency is 50.1 µM (active).
As for `CCCCCCCCCCCCn1ccc(=N)cc1`, the “activity change, negative = inhibition” value is -6.9%.
As to `Clc1cccc(Cl)c1Cl`, the Potency entry is “inactive”.
In the case of `Cc1ccc(CN2CCCC(C(=O)c3ccc4c(c3)OCO4)C2)cc1C` (stereo not drawn), the activity change, negative = inhibition is -17.6% [at 11.4 µM].
Still for that read-out and setting: the result for `CC1CNCCN1c1ccc(Cl)cc1` (stereo not drawn) reads -6.94%; that for `CN(C)C(=O)NC(O)C(Cl)(Cl)Cl` (stereo not drawn), -1.74%; that for `CCC(=O)OC(Cc1ccccc1)(c1ccccc1)C(C)CN(C)C` (stereo not drawn), -23.4%.
As to `CC1CCCN1CCC(C(N)=O)(c1ccccc1)c1ccccc1` (stereo not drawn), the “activity change, negative = inhibition” value was -13.8%.
As for `O=C(COC(=O)c1ccccc1)Nc1ccccc1Sc1ccccc1`, the “activity change, negative = inhibition” value was 73.6%.
Regarding `COC(=O)C1=C(c2c(C)noc2C)C[C@@H]2CC[C@H]1N2C(=O)NCc1ccc2c(c1)OCO2`, the “activity change, negative = inhibition” value was -0.714%.
On to `CCOCCc1c(O)[nH]c(=S)[nH]c1=O`, for which the Potency is 79.4 µM (active).
Consider `S=P(c1ccccc1)(c1ccccc1)c1c(-c2ccccc2)[nH]c2ccccc12`, for which the “activity change, negative = inhibition” value is -27.2%.
In the case of `C/C(CCc1c[nH]c2ccccc12)=N\O`, the “activity change, negative = inhibition” value was -5.13%.
As to `O=c1[nH]c(=O)n(-c2ccc(F)cc2)c(O)c1C=NCCN1CCCCC1`, the “activity change, negative = inhibition” value is -0.699%.
In the case of `C[C@@]1([C@@H](NP(=O)(c2ccccc2)c2ccccc2)c2ccccc2)C[C@H]1CCO`, the “activity change, negative = inhibition” value is -5.04%.
For `CC=C(C)C(=O)OC1CCN2CC=C(COC(=O)C(O)(C(C)OC)C(C)(C)O)C12` (stereo not drawn), the “activity change, negative = inhibition” value is -10.3%.
Regarding `c1ccc(CC2CCCCN2)cc1` (stereo not drawn), the “activity change, negative = inhibition” value is -17.5%.
In the case of `COC(=O)C1=C(c2ccc(C(C)=O)cc2)C[C@@H]2CC[C@H]1N2C(=O)NCCNC(C)=O`, the “activity change, negative = inhibition” value is -20.7%.
`Cc1nnc(NC(=O)c2cccn(Cc3cccc(F)c3)c2=O)s1`: the “activity change, negative = inhibition” value was -13.6%.
On to `O=C(N/N=C/c1c(O)n(C2CC2)c(=S)[nH]c1=O)c1ccccc1`, for which the Potency is 56.2 µM (active).
Take `COc1ccc(CNCCc2c[nH]c3ccccc23)cc1OC`: the Potency was 79.4 µM (active).
As for `O=C(N/N=C/c1c(O)n(C2CC2)c(=S)[nH]c1=O)c1ccccc1Cl`, the Potency is 89.1 µM (active).
On to `CCC(=O)c1ccc(OCC(=O)N2CCN(CC(=O)Nc3ccc(C)cc3)CC2)cc1`, for which the “activity change, negative = inhibition” value is 21.2%.
With `c1ccc(C(CN2CCCCC2)c2ccccc2)cc1`, the “activity change, negative = inhibition” value was -9.59%.
Turning to `CSc1ccc(C(=O)C2CCCN(Cc3ccn[nH]3)C2)cc1` (stereo not drawn), the “activity change, negative = inhibition” value was -14.8%.
Regarding `COC(=O)C1=C(c2ccc(F)cc2F)C[C@@H]2CC[C@H]1N2C(=O)NC1CC1`, the “activity change, negative = inhibition” value was -13.4%.
For `CC1([N+](=O)[O-])COP(=O)(Nc2ccc(F)cc2)OC1` (stereo not drawn), the “activity change, negative = inhibition” value is -4.86%.
Regarding `Nc1ccc(C(=O)N/N=C2/CN3CCC2CC3)cc1`, the Potency was 89.1 µM (active).
Consider `O=C(O)c1cc[c]([Sb](=[O])([OH])[OH])cc1[N+](=O)[O-]`, for which the Potency was 0.316 µM (active).
`C=C(C)C1(CCCC)C(=O)NC(=S)NC1=O`: the “activity change, negative = inhibition” value was -10.4%.
As to `O=C1C2(Cl)C3(Cl)C4(Cl)C(Cl)(Cl)C5(Cl)C3(Cl)C1(Cl)C5(Cl)C24Cl` (stereo not drawn), the “activity change, negative = inhibition” value is -25.5%.
Regarding `Cc1cc(=O)oc2c(C)c(OCC(=O)N3CCN(Cc4ccc5c(c4)OCO5)CC3)ccc12`, the “activity change, negative = inhibition” value was -22.9%.
With `O=c1[nH]c(=S)n(C2CC2)c(O)c1/C=N/N1CCOCC1`, the “activity change, negative = inhibition” value is -20.7%.
As for `COC(=O)[C@@H]1C(OC(=O)c2ccccc2)CC2CCC1N2C` (stereo partly drawn), the “activity change, negative = inhibition” value is -13.8%.
Still for that read-out and setting: the result for `CC12CCC(O)CC1CCC1C2CCC2(C)C(C(=O)CC(O)C(F)(F)F)CCC12` (stereo not drawn) reads -4.17%; that for `CO[C@H]1[C@@H](O)[C@@H](C)O[C@H](O[C@H]2[C@H](Oc3cccc4c(O)c5c(=O)oc6ccc(C)c7c(=O)oc(c34)c5c67)O[C@H](C)[C@H](O)[C@@H]2O)[C@@H]1O`, -8.28%.
In the case of `CCN1CCN(C(=O)Cc2coc3cc(C)cc(C)c23)CC1`, the “activity change, negative = inhibition” value is -17.1%.
The same measure, in the same setting: then `COC(=O)C1=C(c2ccccc2)C[C@@H]2CC[C@H]1N2C(=O)N1CCCCC1`, with -13.1%.
